Compound activity: PubChem BioAssay, National Center for Advancing Translational Sciences (NCATS)
Hits are enriched below; roughly 21% of the tested compounds scored in any of these assays.
Shiga inhibitor: A qHTS for Small Molecule Inhibitors of Shiga Toxin | Vero cells, Shiga toxin protein synthesis inhibition reporter | inhibition, % at 38.7 µM | 290,000 compounds, 9.2% hits | AID 2315, 2010; in the data active means inhibition mostly above about 28%, no sharp cut-off; inactive means mostly below about 43%; further: 0% is about no effect
Pf growth 48h: Primary qHTS for delayed death inhibitors of the malarial parasite plastid, 48 hour incubation | 310,000 compounds, 5.9% hits | Potency, µM (titrated, usually from 28.7 µM), for inactives: at the top dose activity change, negative = inhibition, most hits filed as inhibitors | AID 504832, 2011 | P. falciparum luciferase growth in erythrocytes, 48 h; further: potency means the concentration at half of the fitted maximal effect; on the % scale 0 is the no-effect control and ±100 the full control effect
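Luciferase-expressing P. falciparum in infected erythrocytes (2% hematocrit, 0.1% parasitemia final) in RPMI 1640/0.5% Albumax were exposed to compound for 48 hours at 37 C, 5% CO2; growth read as luminescence.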
NS1 function inh: qHTS Assay for Inhibitors of Influenza NS1 Protein Function | Potency, µM (titrated, usually from 46.1 µM), for inactives: at the highest dose activity, positive = more growth | 270,000 compounds, 0.4% hits; calls by dose curve; further: potency means the concentration at half of the fitted maximal effect; actives are rising curves; nearly all actives have a fitted effect of over 50% in size
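A cell-based growth assay was used: compounds that relieve NS1-induced slow growth of budding yeast raise OD600. Assay medium was yeast nitrogen base with ammonium sulphate and -URA supplement, pH 6.0, with 2% galactose.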
CHX counter: Cycloheximide Counterscreen for Small Molecule Inhibitors of Shiga Toxin; cell reporter, cycloheximide protein synthesis inhibition counterscreen; max response, %; 300,000 compounds, 12% hits; in the data active means max response mostly above about 13%, no sharp cut-off; inactive means mostly below about 14%; further: read at 38.3 µM for the half of the compounds with a filed dose; 0% is about no effect
Sm TGR inh: qHTS Assay for the Inhibitors of Schistosoma Mansoni Peroxiredoxins | purified TGR, DTNB reduction, TNB absorbance 405 nm | 360,000 compounds, 3% hits | Potency, µM (highest dose often 114 µM), without a hit: top-dose activity change, negative = inhibition, hits mostly inhibitors | Schistosoma mansoni thioredoxin glutathione reductase (TGR), Q962Y6; further: potency means the concentration at half of the fitted maximal effect; on the % scale 0 is the no-effect control and ±100 the full control effect; nearly all actives have a fitted effect of over 60% in size
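First, TGR (20 nM dispensed) and NADPH were mixed with compound. Second, a 15 min room-temperature incubation followed. Third, further NADPH and then DTNB were added to start the reaction. Finally, TNB absorbance was monitored kinetically.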
Pf growth 96h: Primary qHTS for delayed death inhibitors of the malarial parasite plastid, 96 hour incubation | P. falciparum luciferase reporter growth, 96 h | Potency, µM (titrated, usually from 28.7 µM), for inactives: at the highest dose activity change, negative = inhibition, hits mostly inhibitors | 320,000 compounds, 6.9% hits | AID 504834, 2011; further: potency means the concentration at half of the fitted maximal effect; on the % scale 0 is the no-effect control and ±100 the full control effect
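Infected RBCs, 2% Hct / 0.05% parasitemia final; luciferase-reporter P. falciparum; cpd 96 h, 37 C, 5% CO2; luciferase detection reagent; luminescence.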
* marks the source's active call; other numbers are inactive results; i = inactive; ? = inconclusive; nt = no result given; [ ] = remark or other dose. Unless noted, the call rests on the fitted dose curve; in most records, active means well fitted curve in the direction sought with a large enough effect; inconclusive means small, poorly fitted or top-dose-only effect, or another doubt; inactive means no such curve, though single readings can be large; an effect the other way counts as inactive or inconclusive.

SMILES | Shiga inhibitor | Pf growth 48h | NS1 function inh | CHX counter | Sm TGR inh | Pf growth 96h
NC1=C(O)C(=O)[C@H](c2c[nH]c3ccc(OCc4ccccc4)cc23)O1 | nt | nt | -5.5% | nt | nt | nt
CCCNC(=O)Cn1c(=O)/c(=C\c2ccc(-c3ccc([N+](=O)[O-])cc3)o2)s/c1=C\C(=O)C(C)(C)C | 2.1 | 9.28µM* | 28.2% | -0.9 | 1.7% | ?
O=C(NCc1ccc(F)cc1)C(c1ccc(Cl)cc1)N(C(=O)c1csnn1)C1CC1 (centres undefined) | -4.1 | -8.3% | 14.1% | -4.8 | -2.0% | -17.6%
COc1cc(NS(=O)(=O)c2ccc3oc(=O)c4ncn(C)c4c3c2)cc(OC)c1 | nt | nt | nt | nt | 0.4% | nt
Cc1ccc(OCC(=O)Nc2cc(S(=O)(=O)N3CCCCC3)ccc2N2CCN(C)CC2)c(C)c1 | nt | 2.33µM* | nt | nt | -9.4% | 1.47µM*
CCNc1c(NC(=O)C2CCC(C)CC2)c(=O)oc2ccccc12 (centres undefined) | -8.2 | ? | -8.3% | -0.6 | -7.2% | -1.1%
CCOC(=O)CC1C(=O)NC2CCCCC2N1C(=O)Nc1ccc(Cl)cc1 (centres undefined) | 20.4 | -1.1% | -39.3% | 27.6* | -4.6% | nt
O=c1[nH]c2ccccc2nc1C(Nc1ccccc1)c1ccccc1 (centres undefined) | -1.8 | ? | 4.7% | -2.0 | 1.8% | -28.1%
COc1ccc(-c2nnc(NC(=O)C(C)C)s2)c(OC)c1 | 52.3 | nt | 3.7% | 20.7* | 94.5% | 52.1%
O=C(Nc1cccnc1)c1cc(F)cc(F)c1 | 19.4 | 32.7% | -8.8% | -3.2 | -2.8% | nt
CCOc1ccc(S(=O)(=O)N2CCN(C(=O)c3oc4ccc(OC)cc4c3C)CC2)cc1 | nt | 10.4µM* | nt | nt | 1.2% | ?
CN(C)c1ccc(NC(=O)CSc2nc3ccccc3c(=O)n2CC2CCCO2)cc1 (centres undefined) | -7.1 | -12.8% | -4.6% | -5.2 | -1.5% | 4.15µM*
CCCN(CCC)C(=O)Cn1c(=O)n(-c2cccc(OC)c2)c(=O)c2c3c(sc21)CCCC3 | nt | nt | nt | nt | 9.2% | nt
CN1CCN(c2ccccc2/C=C2/C(=O)Nc3ccccc32)CC1 | -2.1 | -12.9%[0.00184 µM] | 0.9% | -3.2 | 1.2% | ?
CCN(C(=O)C(=O)c1c[nH]c2ccccc12)c1ccccc1 | 18.7 | 28.1% | 9.6% | 17.8* | -13.4% | ?
COc1ccc(-c2cc(C(=O)N3CCN(c4ccccc4)CC3)c3ccccc3n2)cc1 | 62.7* | 7.3% | 16.9% | 27.4* | 0.2% | -17.2%
CCN=C1SC(C(=O)Nc2ccccc2)CC(=O)N1CC (centres undefined) | 10.5 | 1.7% | 21.5% | 9.1 | -0.4% | nt
COc1ccccc1N1CCN(S(=O)(=O)CCNC(=O)C2CCCC2)CC1 | nt | -23.4% | nt | nt | -0.7% | 1.0%
CCOC(=O)c1ccc(NC(=S)NCCc2ccccc2)cc1 | -18.9 | ? | -157.5% | 1.3 | 1.2% | 13.1µM*
O=C(CNc1ccccc1F)Nc1cccc2ccccc12 | 27.3 | 4.4% | 3.8% | -2.3 | ? | 4.1%
CC1N=C2c3ccccc3N=C(SCC(=O)NCc3ccc(Cl)cc3)N2C1=O (centres undefined) | nt | nt | nt | nt | 10.7% | nt
Cc1cccc(C2c3[nH]c4ccccc4c3CCN2C(=O)c2cc(CC(C)C)[nH]c(=O)n2)n1 (centres undefined) | 14.6 | ? | -9.7% | -2.3 | -35.4% | ?
Cc1nn(-c2cccc(Cl)c2)nc1C(=O)Nc1cccc(C(=O)NC2CC2)c1 | nt | 14.7µM* | nt | nt | -3.2% | ?
CCOc1ccc(NC(=O)CC2SC(=O)N(c3ccccc3)C2=O)cc1 (centres undefined) | 43.8* | 39.5% | 8.6% | 20.7* | ? | ?
CCN1CCN(c2ccc(S(=O)(=O)N3CCCCC3)cc2NC(=O)COc2ccccc2)CC1 | nt | 11.7µM* | nt | nt | -1.6% | ?
CCOc1ccc(C(=O)NCC(=O)Nc2ccc(N3CCOCC3)cc2)cc1OCC | 124.1* | i | 22.5% | 21.4* | 33.8% | 136.6%
CN(C)c1ccc(NC(=O)C(=O)NCCOc2ccccc2)cc1 | 19.5 | 15.9% | nt | 3.9 | -1.2% | ?
O=C(COc1ccccc1)N(Cc1cccnc1)c1nc2ccc(Cl)cc2s1 | nt | nt | nt | nt | 4.6% | nt
COc1ccc(C2C(C#N)=C(SCC(=O)Nc3ccc(C)cc3)NC3=C2C(=O)CC(C)(C)C3)cc1 (centres undefined) | 27.1 | 13.1µM* | 18.1% | 1.2 | 0.0% | ?
